An excerpt weighted towards active compounds, which were near 4.4% of everything screened.
tim10-1 inh = growth inhibitors of tim10-1 mutant yeast, primary screen, luminescence, uHTS. actives 2.2% (n = 330,000). S. cerevisiae tim10-1 ts strain growth, BacTiter-Glo, 24 h. AID 463190, 2010. inhibition, % at 20 µM;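 active means inhibition of at least 40%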;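 further: mutant grown at 25 °C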
TIM10 inh = growth inhibitors of isogenic TIM10 control yeast, primary screen, counter-screen for tim10-1 yeast inhibitor project, luminescence, uHTS; S. cerevisiae TIM10 strain growth, BacTiter-Glo luminescence, 24 h; inhibition, % at 10 µM; actives 1.4% (n = 330,000); AID 463195, 2010;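 active means inhibition of 40% or more at the single tested concentration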;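 further: wild-type TIM10 isogenic control strain grown at permissive 25 °C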
tim23-1 inh = growth inhibitors of tim23-1 mutant yeast, primary screen, luminescence, uHTS. S. cerevisiae tim23-1 growth, BacTiter-Glo luminescence, 24 h. inhibition, % at 20 µM. actives 1.3% (n = 330,000). AID 463212, 2010;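 active means growth inhibition of the mutant yeast at or above 50%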;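 further: temperature-sensitive mutant grown at 25 °C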
SUMO Mot1 rescue = yeast Mot1-301 growth rescue at high temperature, primary screen, SUMOylation pathway inhibitor project, S. cerevisiae, ATP luminescence, 38.5C. growth rescue, % at 18.8 µM. S. cerevisiae Mot1-301 growth rescue; percent above DMSO median, 100 means doubled. actives 1% (n = 320,000);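 active means every valid replicate shows activation above 250% relative to neutral control wells; inactive means the rest, any valid replicate at or below 250%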
PfHsp90 yeast 2 = growth inhibition of PfHsp90-expressing yeast, primary screen, antimalarial PfHsp90 inhibitor project, S. cerevisiae, BacTiter-Glo luminescence, single point, set 2. BacTiter-Glo ATP, 48 h; yeast lacking PDR1 and PDR3 efflux regulators. inhibition, % at 9.4 µM. actives 0.32% (n = 310,000). AID 504621, 2011;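 active means every replicate shows inhibition above about 80%, whatever the replicate mean, limit read from the data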
Of the large screens only hits and unclear results are named; the others gave an inactive call; ! = repeats disagree.

COc1cccc(F)c1C(=O)NC(=O)Nc1ccc2nc(C)oc2c1	none
Cc1ccccc1C(=O)NC1CCCCCCC1	none
Cc1cc(NC(=O)CSc2nc3ccsc3c(=O)n2CCCC(=O)NCCc2ccccc2)no1	SUMO Mot1 rescue 771
O=C(NCC1CCCO1)C1CCN(S(=O)(=O)N2CCCC2)CC1 (centres undefined)	none
CCn1c(CSc2nc3ccccc3n2C)nc2ccccc21	none
O=[N+]([O-])c1ccc(Sc2cccc[n+]2[O-])c2nonc12	PfHsp90 yeast 2 97 (no result: tim10-1 inh, TIM10 inh, tim23-1 inh, SUMO Mot1 rescue)
Cc1sc2ncnc(N/N=C/c3ccccc3O)c2c1C	PfHsp90 yeast 2 101 (no result: tim10-1 inh, TIM10 inh, tim23-1 inh)
Cc1ccc(C(=O)C(OC(=O)c2cnccn2)c2ccccc2)cc1 (centres undefined)	none
O=C1c2cc(Cl)ccc2-c2c(O)cc(Cl)cc21	PfHsp90 yeast 2 97 (no result: tim10-1 inh, TIM10 inh, tim23-1 inh, SUMO Mot1 rescue)
COc1ccc(-c2nc(C#N)c(NCCCN(C)C)o2)cc1OC	SUMO Mot1 rescue 306
CC(C)OC(=O)c1cccnc1SCC(=O)N(C)c1ccccc1	none (no result: PfHsp90 yeast 2)
CCc1cc2c(NCCC(=O)O)ncnc2s1	none
Cc1ccc(NC(=O)CN2C(=O)NC(C)(CC(C)C)C2=O)c(Br)c1 (centres undefined)	none
CCOC(=O)c1cnc(-c2ccccc2)[nH]c1=O	SUMO Mot1 rescue 320
O=C(COC(=O)C1=COCCO1)Nc1ccc(F)c(F)c1	SUMO Mot1 rescue 609 (no result: PfHsp90 yeast 2)
O=C(C=Cc1ccc(Cl)s1)c1ccc(Cl)s1	none (no result: tim10-1 inh, TIM10 inh, tim23-1 inh, SUMO Mot1 rescue)
COc1ccc(C(=O)COC(=O)c2c(-c3ccccc3)noc2C)c(OC)c1	none (no result: PfHsp90 yeast 2)
O=C(Cc1ccc([N+](=O)[O-])cc1)Nc1ccc2c(c1)CCC2	none
O=C(O)c1cc(NN=Nc2ccc(Br)cc2)cc([N+](=O)[O-])c1	SUMO Mot1 rescue 322
CCN(CC)C(=O)[C@H]1CC(CC(=O)NCCC2=CCCCC2)C(=O)N2CCc3c([nH]c4ccccc34)[C@]12C (some centres undefined)	none
COC(=O)c1ccc2[nH]c(C3(O)CCCCC3)c(C)c2c1	none
Cc1cc(C)cc(N2C(=O)c3nccnc3C2=O)c1	none
COc1ccc(C(=O)/C=C2\C(=O)Nc3ccc(Br)cc32)cc1	PfHsp90 yeast 2 144 (no result: tim10-1 inh, TIM10 inh, tim23-1 inh, SUMO Mot1 rescue)
O=C(Nc1ccccc1C(F)(F)F)N1CCC(N2CCCCC2)CC1	SUMO Mot1 rescue 296
CCOC(=O)c1ccc(Oc2c(C)oc3c(CN4CCN(C)CC4)c(O)ccc3c2=O)cc1	SUMO Mot1 rescue 357
Cc1ccc(/C=[N+](\[O-])c2ccc(N(C)C)cc2)c2nsnc12	PfHsp90 yeast 2 109 (no result: SUMO Mot1 rescue)
C=CCOC(=O)C1=C[C@@H](c2coc3ccccc3c2=O)C[C@@H](OCCCCO)O1	none
CC(C)N1CCN(c2ccc(OCC3COC(Cn4cncn4)(c4ccc(Cl)cc4Cl)O3)cc2)CC1 (centres undefined)	PfHsp90 yeast 2 113 (no result: tim10-1 inh, TIM10 inh, tim23-1 inh, SUMO Mot1 rescue)
CCCCCCCCCCCCCCCCn1cc[n+](CC(C)=O)c1	PfHsp90 yeast 2 105 (no result: tim10-1 inh, TIM10 inh, tim23-1 inh, SUMO Mot1 rescue)
COc1ccc(C(=O)N2CCC2)cc1S(=O)(=O)NCc1ccc(Cl)cc1	none
CCN(CC)CCCNc1ccc2ncn3c4ccc(O)cc4c(=O)c1c23	none (no result: tim10-1 inh, TIM10 inh, tim23-1 inh, SUMO Mot1 rescue)
Cc1ccc(C)c(C(=O)COC(=O)c2ccc(C)c(S(=O)(=O)N3CCOCC3)c2)c1	none
COc1cc(C2C(C#N)=C(C)NC3=C2C(=O)CC(C)(C)C3)cc(OC)c1O (centres undefined)	SUMO Mot1 rescue 348
O=C(NCCc1ccccc1)C(=O)NCC1CCCN1S(=O)(=O)c1cccs1 (centres undefined)	SUMO Mot1 rescue 355 (no result: PfHsp90 yeast 2)
CCC(C)(C)c1ccc(OCC(=O)Nc2ccncc2)cc1	none
Cc1ccc(Cl)c2c(N=Nc3ccccc3)c(O)[nH]c12	none
O=C(N/N=C/c1cc2c3c(c1O)CCCN3CCC2)c1ccccc1O	PfHsp90 yeast 2 107 (no result: tim10-1 inh, TIM10 inh, tim23-1 inh, SUMO Mot1 rescue)
Cn1c(=O)c(C(=O)NNC(=O)c2cccc(Cl)c2)c(O)c2ccccc21	none
CCCOc1ccc(CCC(=O)N/N=C/c2ccncc2)cc1	none
N/C(=N\OC(=O)c1ccc(Br)o1)c1cccnc1	none
Cc1nn(C)cc1S(=O)(=O)N1CCN(c2ccccc2)CC1	none
O=C(NC(c1ccc(Cl)cc1)c1cc(Cl)c2cccnc2c1O)c1cccnc1 (centres undefined)	PfHsp90 yeast 2 102 (no result: tim10-1 inh, TIM10 inh, tim23-1 inh)
